Assay outcomes: PubChem BioAssay, several laboratories
Rows were chosen to be rich in hits. Some 3.5% of all compounds tested hit in one or more screens of this group.
BoNT-F LC inh = BoNT/F light chain protease inhibitors, primary screen, biochemical, flow cytometry, MLPCN library | inhibition, % at 10 µM | Botulinum neurotoxin type F light chain protease (Clostridium botulinum) | 360,000 compounds, 0.22% hits | Multiplex microsphere protease cleavage assay; in the data active = inhibition above about 35%, passing the limit was not always enough; inconclusive = no clear call, values can overlap the other calls
BH1578 lux ind = inducers of Vibrio cholerae quorum light production without autoinducers, primary screen, BH1578 luxS cqsA deficient, single point; V. cholerae BH1578 lux reporter, luminescence, 6 h; activation, % at 18.7 µM; 350,000 compounds, 0.16% hits; AID 588436, 2011; in the data active = activation mostly above about 9.7%, no sharp cut-off; inconclusive = no clear call, values can overlap the other calls; inactive = mostly below about 3.7%
Bead autofluor = compound fluorescence in toxin protease inhibitor counterscreen. compound autofluorescence counterscreen, microsphere flow cytometry; active compounds read high. fluorescence intensity (test concentration not listed). 360,000 compounds, 3.1% hits. AID 624483; in the data active = fluorescence intensity above about 16000; inconclusive = no clear call, values can overlap the other calls
BoNT A protease = BoNT/A light chain protease inhibitors, primary screen, biochemical, flow cytometry, MLPCN library. Botulinum neurotoxin type A light chain protease (Clostridium botulinum A str. ATCC 3502). multiplex microsphere protease substrate cleavage. inhibition, % at 10 µM. 360,000 compounds, 0.17% hits. AID 588499, 2011
Anthrax LF inh2 = Bacillus anthracis LF protease inhibitors, primary screen, biochemical, multiplex microsphere, MLPCN library | 360,000 compounds, 0.12% hits | Lethal factor (Bacillus anthracis), P15917 | multiplex microsphere protease cleavage assay | inhibition, % at 10 µM
Numbers stand for hits; - = inactive; ? = inconclusive; . = no result given. Cut-off read from the data, not from the text of the source, unless noted: active = inhibition above about 30%; inconclusive = no clear call, values can overlap the other calls; inactive = below that.

SMILES	BoNT-F LC inh	BH1578 lux ind	Bead autofluor	BoNT A protease	Anthrax LF inh2
CN(C)c1nc(NCc2ccccc2)nc(Oc2ccc(=O)[nH]n2)n1	-	17	-	-	-
Cc1ccc(S(=O)(=O)Nc2cc(C(=O)O)ccc2N2CCCCC2)cc1	-	-	23478	-	-
COC(=O)c1ccc(NC(=O)c2ccc(C)cc2)o1	-	-	-	-	-
COc1cccc(C2(C)NC(=O)N(CC(=O)c3cc(C)n(C4CC4)c3C)C2=O)c1 (stereo not drawn)	-	-	-	-	-
O=C(NCCCN1CCOCC1)c1ccc2nc(Cc3ccccc3F)oc2c1	-	-	-	-	-
COc1ccc(C(=O)NCC(=O)N2CCN(C(=O)c3ccco3)CC2)cc1	-	-	-	-	-
COC(=O)Nc1ccc(S(=O)(=O)Nc2cccc3ccccc23)cc1	-	-	21995	?	-
COc1cccc(CSc2ccc(S(=O)(=O)N3CCOCC3)cc2C(=O)NCC2CCCO2)c1OC (stereo not drawn)	-	-	-	-	-
COc1cc([C@H]2[C@@H]3CCCC[C@]3(O)CCN2CC(=O)Nc2ccc(C)cc2)ccc1O	-	-	22835	-	-
CCOC(=O)CSc1nnc(CNC(=O)c2cc(OCC)c(OCC)c(OCC)c2)n1C	-	-	23875	-	-
O=C(NCc1ccc(Cl)cc1)c1ccc(S(=O)(=O)N2CCCCC2)cc1	-	-	-	-	-
COc1ccc(-n2c(NCCN(C)C)nc3sc4c(c3c2=O)CCCCC4)cc1	-	-	22405	-	-
Cc1cccc(NC(=O)N2CCN(Cc3ccc4c(c3)OCO4)CC2)c1C	-	-	-	-	-
COc1ccc(C(=O)NNC2CC(=O)N(Cc3ccc(Cl)cc3)C2=O)cc1OC (stereo not drawn)	-	-	-	-	-
CC(C)c1ccc(NC(=O)c2cccnc2)cc1	-	-	-	-	-
CCCCCCC(=O)N(O)C1CC(=O)N(c2ccc(Cl)cc2)C1=O (stereo not drawn)	-	-	-	-	-
CCN1/C(=C/c2ccc3cc(C)ccc3[n+]2CC)Sc2cc(C)c(C)cc21	-	-	-	49	-
COc1ccc(-n2c(SCC(N)=O)nnc2-c2ccccc2F)cc1	-	-	16562	-	-
CC(C)C1C(c2ccccc2)N(C)C(c2ccccc2)CC1(O)c1ccccc1 (stereo not drawn)	-	-	21931	-	-
O=C(Cn1cnc2cc([N+](=O)[O-])ccc2c1=O)NCc1ccccc1	-	-	-	-	-
O=C(COc1ccc(Br)cc1CO)Nc1ccccc1	-	-	-	-	-
Cn1nnnc1SCC(=O)Nc1cc(C(=O)O)cc(C(=O)O)c1	-	-	17115	?	-
CCCCc1nnc(SCCSc2nnc(CCCC)n2N)n1N	-	-	23554	-	-
CCc1nc(SCC(=O)NCCc2ccccc2)c2oc3ccccc3c2n1	-	-	-	-	-
COCCNC(=O)c1c(NC(=O)c2ccc(Br)o2)n(Cc2ccccc2)c2nc3ccccc3nc12	-	-	-	35.3	-
SMILES	BoNT-F LC inh	BH1578 lux ind	Bead autofluor	BoNT A protease	Anthrax LF inh2
CC1CCN(C(=O)c2[nH]cnc2C(=O)N[C@@H](C)c2ccccc2)CC1	-	-	-	-	-
COc1ccc(OC)c(C2=Nn3c(nnc3-c3ccco3)SC2)c1	-	-	-	-	-
Cc1ccccc1N/N=C/c1ccc(C#N)cc1	-	60	-	-	-
CNC(=O)c1ccccc1NC(=O)C1CC(=O)N(C(C)C)C1 (stereo not drawn)	?	-	-	-	-
O=C1Nc2ccccc2N=C(c2ccccc2)C1N1CCOCC1 (stereo not drawn)	-	-	21946	?	-
CCc1nc(Nc2ccccc2)c2oc3ccccc3c2n1	-	-	19756	?	-
COc1ccccc1CN=C1NC(=O)C(CC(=O)Nc2ccc(C(C)=O)cc2)S1 (stereo not drawn)	-	-	-	-	-
COc1ccc(CC(=O)Nc2c3c(nn2-c2cccc(C)c2C)CS(=O)(=O)C3)cc1	-	-	22126	-	-
N#Cc1cnn(-c2cccc(Cl)c2)c1-n1cccc1	-	-	-	-	-
Cc1ccc2cc(C(c3nnnn3Cc3ccccc3)N3CCc4ccccc43)c(=O)[nH]c2c1C (stereo not drawn)	-	-	20150	-	-
Cc1cc(C)n(C2CCCCC2OC(=O)CCc2ccccc2)n1 (stereo not drawn)	?	-	-	?	33
COc1cccc(/C=N/NC(=O)c2cc(C34CC5CC(CC(C5)C3)C4)[nH]n2)c1	-	-	-	-	-
O=c1c2ccccc2ncn1CCCOc1ccccc1[N+](=O)[O-]	-	-	20774	-	-
O=C(CCCN1C(=O)c2ccccc2C1=O)NCc1cccnc1	-	-	22861	-	-
Cc1ccc(-n2c(SCC(=O)N3CCCc4ccccc43)nnc2-c2cccnc2)c(C)c1	-	-	26671	-	-
Cc1ccc(-n2nc3c([n+]2[O-])CCc2c-3no[n+]2[O-])cc1	-	-	21683	-	-
Cn1c(=O)n(-c2cccc(Cl)c2)c(=O)c2c3c(sc21)COC(C)(C)C3	-	-	17764	-	-
Cc1ccc(C(=O)NCc2nnc(SCC(=O)Nc3ccccc3)n2C)cc1	-	-	-	-	-
COc1cccc(-c2nn3c(-c4ccccn4)nnc3s2)c1	-	-	19346	?	-
COc1cc(CNn2cnnc2)ccc1OCC(=O)NC1CCCCC1	-	-	24056	-	-
O=C(Cn1cc(SCc2cccc(Cl)c2)c2ccccc21)N1CCOCC1	-	-	-	-	-
COCC(C)N1CCC(n2nccc2NC(=O)CCCc2ccccc2)CC1 (stereo not drawn)	-	-	-	-	-
CCCC(=O)Nc1ccc2c(c1)C(=O)N(CCC(=O)O)C2=O	-	-	-	-	-
CC(C)(C)C(=O)Nc1sc2c(c1C#N)CCN(Cc1ccccc1)C2	-	-	-	-	-
Cc1ccc(N=Cc2ccc[nH]2)c(O)c1	-	-	21732	?	-
SMILES	BoNT-F LC inh	BH1578 lux ind	Bead autofluor	BoNT A protease	Anthrax LF inh2
Nc1nc(SCn2nnc3ccccc3c2=O)n[nH]1	-	-	-	-	-
Cc1c(C(=O)N(Cc2ccc(N(C)C)cc2)C2CCS(=O)(=O)C2)oc2ccccc12 (stereo not drawn)	-	-	-	-	-
O=C(Nc1ccc(NS(=O)(=O)c2ccccc2)cc1)c1ccccc1Cl	-	-	-	-	-
CCOC(=O)N1CCC(NC(=O)c2ccc(CNS(=O)(=O)c3ccc(F)cc3)cc2)CC1	-	-	17979	-	-
Cc1ccc(S(=O)(=O)N2CCN(C(=O)COC(=O)CNC(=O)c3ccccc3F)CC2)c(C)c1	-	-	-	-	-
C=CCONC(=O)c1cc(OCC(F)(F)F)ccc1OCC(F)(F)F	-	-	24141	-	-
CCCOc1ccc(C2C(=O)N(C3CCCCC3)CC(=O)N2CCCOCC)cc1OC (stereo not drawn)	-	-	22919	-	-
CCN(CC)c1ccc([C@H]2[C@@H]3CCCC[C@]3(O)CCN2CC(=O)NCc2ccco2)cc1	-	-	-	-	-
COc1ccc(NC(=O)c2cc3c(CO)cnc(C)c3oc2=Nc2cccc(C)c2)c(OC)c1	-	20	-	-	-
Cc1ccc(NCCC(=O)c2ccc(Cl)cc2)cc1	-	-	-	-	-
CCn1c(=O)cc(OCC(=O)NCCc2cccc(C)c2)c2ccccc21	-	-	-	-	-
Nc1c(C(=O)N2CCOCC2)sc(=S)n1-c1ccccc1	-	-	21197	-	-
